# Measurements reported in PubChem BioAssay.
# Calls of active or inactive are those of the source.
# Legend:
# [1] = test system: Plasmodium falciparum Sir2 (PF13_0152, Sir2A); assay: pfSir2 binders on small-molecule microarrays, primary screen, biochemical, small-molecule microarray, 635 nm fluorescence (AID 1098); settings: small-molecule microarray binding, fluorescence 635 nm; higher = more signal;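 also: score merges spot fluorescence intensity with its signal-to-noise ratio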
# [2] = small-molecule microarray binders of probe aDKK1, primary screen, biochemical, biotinylated probe, 635/667 nm fluorescence (AID 1099); settings: higher = more signal;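 also: score merges 667nm spot fluorescence with signal to noise across triplicate slides; reference of the scale not given here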
# [3] = small-molecule microarray binders of probe aCHRDL2, primary screen, biochemical, biotinylated probe, 635/667 nm fluorescence (AID 1100); settings: higher = more signal
# [4] = splicing luciferase reporter signal modulators, primary screen, spliceosome inhibition project, cell-based, HEK293, splice +/- reporter (AID 1101); settings: luminescence, 24 h, higher = more signal, called active from +8 up or from −8 down;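 also: HEK293 cells carrying a splicing-competent luciferase reporter gene; test concentration not given here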
# [5] = molecular target: Fibroblast growth factor 10 (Homo sapiens) (UniProt O15520); assay: FGF10 binders on small-molecule microarrays, primary screen, biochemical, small-molecule microarray, 635 nm fluorescence (AID 1102); settings: FGF10 binding, fluorescence 635 nm, higher = more signal
# Chain of Fibroblast growth factor 10 (Homo sapiens) (O15520 whole entry, looked up): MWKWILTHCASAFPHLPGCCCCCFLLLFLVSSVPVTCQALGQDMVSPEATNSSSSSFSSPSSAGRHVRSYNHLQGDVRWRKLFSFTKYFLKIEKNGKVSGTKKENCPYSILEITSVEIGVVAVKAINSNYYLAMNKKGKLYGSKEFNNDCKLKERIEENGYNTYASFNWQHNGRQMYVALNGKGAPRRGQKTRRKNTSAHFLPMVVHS
# [6] = test system: glycogen synthase kinase-3 (GSK3A per assay name; protocol says GSK3B); assay: GSK3 binders on small-molecule microarrays, primary screen, biochemical, small-molecule microarray, 635 nm fluorescence, GSK3A (AID 1103); settings: small-molecule microarray binding, fluorescence 635 nm; higher = more signal; also: the record names both GSK3A and GSK3B
# [7] = molecular target: Epidermal growth factor receptor (Homo sapiens) (UniProt P00533); assay: EGFR binders on small-molecule microarrays, primary screen, biochemical, small-molecule microarray, 635 nm fluorescence (AID 1104); settings: EGFR binding, higher = more signal;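 also: score merges 667 nm emission intensity with spot signal to noise over triplicate slides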
# Chain of Epidermal growth factor receptor (Homo sapiens) (P00533 whole entry, looked up): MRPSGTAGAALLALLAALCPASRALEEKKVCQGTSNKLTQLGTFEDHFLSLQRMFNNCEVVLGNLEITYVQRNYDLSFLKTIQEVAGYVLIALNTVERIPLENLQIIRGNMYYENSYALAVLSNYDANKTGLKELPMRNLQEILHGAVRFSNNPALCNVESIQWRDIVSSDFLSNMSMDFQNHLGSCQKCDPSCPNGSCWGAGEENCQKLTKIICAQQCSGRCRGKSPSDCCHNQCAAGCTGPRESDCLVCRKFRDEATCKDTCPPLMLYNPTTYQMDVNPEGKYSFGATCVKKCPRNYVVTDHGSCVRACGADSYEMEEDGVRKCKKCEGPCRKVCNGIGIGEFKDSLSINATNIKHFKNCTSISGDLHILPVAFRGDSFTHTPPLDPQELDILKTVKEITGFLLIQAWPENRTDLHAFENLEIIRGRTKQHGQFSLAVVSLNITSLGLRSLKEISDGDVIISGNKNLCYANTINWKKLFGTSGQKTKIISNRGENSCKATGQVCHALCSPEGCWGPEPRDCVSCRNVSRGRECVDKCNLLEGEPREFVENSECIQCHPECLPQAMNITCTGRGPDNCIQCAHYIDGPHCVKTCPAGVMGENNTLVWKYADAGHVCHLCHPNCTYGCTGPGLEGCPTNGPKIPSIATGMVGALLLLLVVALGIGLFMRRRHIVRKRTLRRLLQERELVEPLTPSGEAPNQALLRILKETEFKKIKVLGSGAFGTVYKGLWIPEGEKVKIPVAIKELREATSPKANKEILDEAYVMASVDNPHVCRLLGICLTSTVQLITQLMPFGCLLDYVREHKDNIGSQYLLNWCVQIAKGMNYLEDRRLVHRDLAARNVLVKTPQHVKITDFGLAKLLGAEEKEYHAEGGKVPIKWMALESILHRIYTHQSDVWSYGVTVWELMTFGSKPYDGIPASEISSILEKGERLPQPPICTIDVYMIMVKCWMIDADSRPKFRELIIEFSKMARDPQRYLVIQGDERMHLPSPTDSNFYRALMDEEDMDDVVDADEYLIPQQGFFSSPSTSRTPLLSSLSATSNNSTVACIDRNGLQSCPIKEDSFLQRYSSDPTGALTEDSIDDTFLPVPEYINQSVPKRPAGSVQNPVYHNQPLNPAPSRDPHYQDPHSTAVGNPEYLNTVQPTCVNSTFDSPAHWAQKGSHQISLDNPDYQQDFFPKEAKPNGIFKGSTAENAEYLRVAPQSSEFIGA
# [8] = molecular target: Follistatin-related protein 3 (Homo sapiens) (UniProt O95633); assay: FSTL3 binders on small-molecule microarrays, primary screen, biochemical, small-molecule microarray, 635 nm fluorescence (AID 1105); settings: FSTL3 binding, higher = more signal;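 also: score merges emission near 667 nm and signal to noise per printed spot across three slides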
# Chain of Follistatin-related protein 3 (Homo sapiens) (O95633 whole entry, looked up): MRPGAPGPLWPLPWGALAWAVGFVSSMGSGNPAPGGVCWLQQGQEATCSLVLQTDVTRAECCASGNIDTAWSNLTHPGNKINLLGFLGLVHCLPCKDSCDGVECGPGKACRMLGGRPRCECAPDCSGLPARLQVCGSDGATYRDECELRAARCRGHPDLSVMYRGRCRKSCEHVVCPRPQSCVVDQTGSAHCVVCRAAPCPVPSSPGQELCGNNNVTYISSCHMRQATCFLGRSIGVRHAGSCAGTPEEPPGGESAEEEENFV
# [9] = molecular target: Dickkopf-related protein 1 (Homo sapiens) (UniProt O94907); assay: DKK1 binders on small-molecule microarrays, primary screen, biochemical, small-molecule microarray, 635 nm fluorescence scan (AID 1106); settings: DKK1 binding, higher = more signal;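 also: score merges emission near 667 nm with signal to noise over three replicate slides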
# Chain of Dickkopf-related protein 1 (Homo sapiens) (O94907 whole entry, looked up): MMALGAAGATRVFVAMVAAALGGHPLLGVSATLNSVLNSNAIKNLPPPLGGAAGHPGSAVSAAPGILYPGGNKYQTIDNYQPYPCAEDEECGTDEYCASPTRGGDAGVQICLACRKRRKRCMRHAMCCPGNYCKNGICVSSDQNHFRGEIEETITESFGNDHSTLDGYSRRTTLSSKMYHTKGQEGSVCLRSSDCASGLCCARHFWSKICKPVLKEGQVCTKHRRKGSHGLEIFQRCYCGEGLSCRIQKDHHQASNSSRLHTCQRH
# [10] = test system: Inhibin beta A chain (activin A); assay: INHBA (activin A) binders on microarrays, primary screen, biochemical, small-molecule microarray, 635 nm fluorescence scan (AID 1107); settings: small-molecule microarray binding, higher = more signal;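 also: mouse activin A protein probed at 4.33 µg/mL on printed slides; score merges bound-protein fluorescence near 667 nm with spot signal-to-noise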
Structure (SMILES),composite z-score [1],composite z-score [2],composite z-score [3],z-score [4],composite z-score [5],composite z-score [6],composite z-score [7],composite z-score [8],composite z-score [9],composite z-score [10]
COc1ccc([Si](C)(C)[C@H]2[C@H](CCn3cc(CCO)nn3)O[C@@]3(C(=O)N(Cc4ccc(N5CCOC5=O)cc4)c4ccccc43)[C@@H]2C)cc1,1.51,-0.0848,0.236,-0.188 (inactive),0.209,0.625,-0.0252,0.642,0.141,0.766
O=C1O[C@H](c2ccccc2)[C@H](c2ccccc2)N2[C@H]1[C@@H](C(=O)N1CCN(c3ncccn3)CC1)[C@]1(C(=O)Nc3ccccc31)[C@H]2c1ccc(OCCO)cc1,0.348,-0.0864,0.174,-1.15 (inactive),1.29,1.22,0.665,1.32,0.632,0.395
COC(=O)[C@@]1(Cc2ccccc2)N=C(c2ccc(OCCCO)cc2)O[C@H]1c1ccccc1N=[N+]=[N-],1.38,0.0861,0.657,-0.384 (inactive),0.883,0.887,-0.003,0.848,0.425,1.23
Cc1ccccc1C(O)C1C=CC2C(=O)N(C)C(=O)C2N1N1CCCCC1 (stereo not given),1.29,0.837,0.906,1.28 (inactive),0.975,1.04,0.628,0.621,0.215,1.28
C[C@]1(C(=O)NCc2ccccc2)c2ccccc2C(=O)N(Cc2cc(F)cc(C(F)(F)F)c2)[C@H]1c1ccc(CO)cc1,0.876,0.214,0.637,-0.102 (inactive),-0.384,-0.422,-0.505,-1.45,-1.21,-0.185
C=C[C@H](COC(C)=O)N(Cc1ccc(OC(C)=O)c(OC)c1)S(=O)(=O)c1ccc(Br)cc1,0.723,0.64,0.612,-1.16 (inactive),0.934,1.06,0.493,0.579,0.844,0.426
CCCNC(=O)[C@@H]1c2ccccc2C(=O)N(Cc2ccccc2)[C@H]1c1ccc(CO)cc1,0.405,-0.0972,0.933,0.0373 (inactive),-0.239,0.0282,-0.592,-0.637,-0.744,-0.217
CC1=C2[C@@H](CCc3ccccc3)OB(O)C[C@@H]2n2c(=O)n(-c3ccccc3)c(=O)n2C1,0.897,-0.0992,-0.339,0.72 (inactive),0.355,0.255,0.249,0.894,0.565,0.421
COc1ccc(CCNC(=O)[C@@]2(Sc3ccc(C)cc3)CC(=O)N(Cc3ccccc3Cl)[C@@H]2c2ccc(CO)cc2I)cc1,0.661,0.195,0.989,-1.1 (inactive),-0.778,0.351,-1.08,-0.78,-1.15,1.24
C=CC[C@@]1(C(=O)N2CCOCC2)N=C(c2ccc(OCCCO)cc2)O[C@@H]1c1ccccc1N=[N+]=[N-],0.904,1.01,1.08,-2.33 (inactive),1.31,0.951,0.279,0.606,0.174,1.16
C=CCOC(=O)[C@H]1[C@@H]2C(=O)O[C@@H](c3ccccc3)[C@@H](c3ccccc3)N2[C@@H](c2ccc(OCCOC(=O)[C@@H]3C[C@@H]4C(=O)N5CCC[C@H]5C(=O)N4[C@@H]3c3ccc(O)cc3)cc2)[C@]12C(=O)Nc1ccccc12,1.53,-0.294,0.0807,0.109 (inactive),0.629,1.28,0.586,1.21,1.45,-0.23
O=C1c2ccccc2[C@@]2(Cc3ccccc3N(Cc3ccccc3)C2=O)[C@H](c2ccc(CO)cc2)N1C1CCCCC1,1.3,-0.367,-0.292,-0.322 (inactive),0.831,0.152,0.131,0.41,0.662,0.784
COc1cc(C(O)C2C=CC3C(=O)N(c4ccccc4)C(=O)C3N2Nc2ccc(C#N)cc2)cc(OC)c1OC (stereo not given),1.4,1.45,1.34,1.22 (inactive),1.17,1.33,-0.209,1.25,-0.536,0.0506
O=C1N(CCS(=O)(=O)c2ccccc2)Cc2ccccc2[C@H]2OC(c3ccc(OCCCO)cc3)=N[C@@]12CCS(=O)(=O)c1ccccc1,1.55,0.883,1.13,-0.872 (inactive),1.03,0.916,0.423,0.411,0.13,1.03
CCCCCN1CC=CC23O[C@@H]4/C=C\CCC(C)OC(=O)C4[C@H]2C(=O)N(CCCCCO)[C@@H]3C1=O (stereo not given in full),0.16,-0.499,-0.0779,-0.228 (inactive),-0.57,-0.77,0.361,-0.501,-1.07,-0.362
O=C1OCCC=C[C@H]2OC34C=CCN(Cc5ccccc5)C(=O)[C@H]3N(CCCCCO)C(=O)[C@@H]4C12 (stereo not given in full),1.96,-0.285,0.672,-0.34 (inactive),-0.779,1.06,-0.744,-0.595,-1.19,0.141
